Source: PubChem
S2 tox: Viability Counterscreen for Primary qHTS for Inhibitors of ATXN expression. S2 cells (HEK-293 line with an ATXN2-luciferase reporter) viability, CellTiter-Fluor protease fluorescence, 24 h. Potency, µM (series often up to 56.7 µM), most hits filed as cytotoxic. actives 0.49% (n = 400,000). AID 651635, 2014; note: nearly all actives have a fitted effect of over 40% in size
ATXN2 expr inh: Primary qHTS for Inhibitors of ATXN expression | Potency, µM (titrated, usually from 57 µM), hits mostly inhibitors | actives 0.72% (n = 360,000) | HEK-293 ATXN2-luciferase reporter, luminescence, 24 h; note: nearly all actives have a fitted effect of over 55% in size
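qHTS (up to 57 uM final) was run with 24 h compound exposure of reporter cells at 37 °C. Each well was multiplexed: SteadyGlo luminescence measured ATXN2-luciferase expression after a fluorogenic Gly-Phe-AFC viability readout (25 uM final).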
TGFb SMAD3 inh: qHTS for Inhibitors of TGF-b. HepG2 CAGA-GFP TGF-b/SMAD3 reporter, GFP fluorescence, 18 h; TGF-beta stimulated, 500 pg/mL final. Potency, µM (series often up to 46.1 µM), hits mostly inhibitors. actives 1.2% (n = 410,000); note: nearly all actives have a fitted effect of over 65% in size
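Read-out: total well GFP (ex488/em500-530) summed from mean per-cell fluorescence. Cells: HEPG2 CAGA-GFP, 1% FBS DMEM, 18 h at 37 degrees C with 500 pg/mL final TGF-beta. Unstimulated wells served as the full-inhibition control; stimulated DMSO wells = 0%.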
HT1080NT lethal: qHTS for induction of synthetic lethality in tumor cells producing 2HG: qHTS for the HT-1080-NT fibrosarcoma cell line. HT-1080-NT fibrosarcoma viability, CellTiter-Glo ATP luminescence, 48 h. Potency, µM (titrated, usually from 46.1 µM), actives largely listed as cytotoxic. actives 1.6% (n = 360,000). AID 686970, 2013;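 note: NT is the 2HG producing partner of a matched IDH1 knockdown line; nearly all actives have a fitted effect of over 55% in size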
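Viability by CellTiter-Glo luminescence after 48 h compound exposure at 37C of HT-1080-NT cells (750/well, RPMI, 5% FBS). % activity scaled between DMSO wells and medium-only wells, then curve-fitted and categorized by curve class.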
HT1080 IDH1KD tx: qHTS for induction of synthetic lethality in tumor cells producing 2HG: qHTS for the HT-1080-IDH1KD cell line; actives 2% (n = 360,000); HT-1080 IDH1 knockdown viability, ATP luminescence, 48 h; Potency, µM (titrated, usually from 46.1 µM), actives largely listed as cytotoxic
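Using the IDH1-knockdown HT-1080 line run in the same batch and compound series as the NT line, viability after 48 h at 37 °C was determined by CellTiter-Glo luminescence and expressed as % activity.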
HepG2 viability: qHTS for Inhibitors of TGF-b: Cytotox Counterscreen | actives 0.76% (n = 410,000) | Potency, µM (doses to about 46.1 µM), most hits filed as cytotoxic | HepG2 CAGA-GFP viability, ATP luminescence, 18 h
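CellTiter-Glo luminescence gave cytotoxicity after 18 hours at 37 degrees C. The cells were HepG2 CAGA-GFP in 1% FBS DMEM, stimulated with 500 pg/mL TGF-beta after compound addition. %Activity was normalised to no-cell wells (complete cell-killing) and DMSO (no toxicity), and curves were fitted and classified.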
Numbers stand for hits; . = inactive; ? = inconclusive; / = no result given; ! = not active in a repeat. A selection: hits, their analogues and other compounds. The true share with any hit is near 3.8%. Calls come from the whole dose curve; as a rule, active = well fitted curve in the direction sought with a large enough effect; inconclusive = small, poorly fitted or top-dose-only effect, or another doubt; inactive = no such curve, though single readings can be large; an effect the other way counts as inactive or inconclusive.

SMILES	S2 tox	ATXN2 expr inh	TGFb SMAD3 inh	HT1080NT lethal	HT1080 IDH1KD tx	HepG2 viability
COc1ccc2ccccc2c1/C=N/Nc1ccc(Cl)c(C(=O)O)c1	.	.	.	.	.	.
O=C(CCN(CCO)Cc1ccccc1)Nc1ccc(Br)cc1	.	.	.	?	?	.
Cc1ncc2c(c1CNS(=O)(=O)N(C)C)CCN(C(=O)c1c(F)cccc1F)C2	.	/	/	/	/	/
CC(C)N1CCc2c(sc(NC(=O)c3ccc4ccccc4c3)c2C(N)=O)C1	.	.	.	?	?	11µM
Cc1ccc(-n2c(SCc3cccc(F)c3)nc3[nH]ncc3c2=O)cc1C	?	.	?	/	/	20µM
Cc1ccc(Cl)cc1NC(=O)C(=O)NCC(c1cccnc1)N1CCc2ccccc21 (stereo not drawn)	/	/	?	/	/	.
NC(=O)c1ccc(I)c([N+](=O)[O-])c1	/	.	/	/	/	/
CN1C(=O)c2ccccc2Sc2ccc(NC(=O)COc3ccc(F)cc3)cc21	?	?	.	/	/	.
O=C1NC[C@H](Cc2ccccc2)N(C[C@@H]2CCCN2C[C@H](Cc2ccccc2)N2C[C@H](Cc3ccccc3)N(CC3CCCCC3)C(=O)C2=O)C1=O	/	?	17.8µM	?	?	.
CC1CCCN(CCCNC(=O)c2ccc3c(c2)N(Cc2ccccc2F)C(=O)c2ccccc2S3(=O)=O)C1 (stereo not drawn)	?	?	?	26µM	?	11µM!
CCCCN(C)c1nnc(NC(=O)Nc2cccc(C(C)=O)c2)s1	.	.	.	/	/	.
COc1ccc(S(=O)(=O)N2c3ccccc3OCC2C)cc1 (stereo not drawn)	?	?	?	0.65µM	0.65µM	.
COc1ccc(CN2CCCC(c3nc(C)ncc3-c3ccc(F)cc3)C2)c(OC)c1OC (stereo not drawn)	.	/	/	/	/	/
COc1ccc(S(=O)(=O)NCC(c2ccco2)N2CCN(c3ccccc3F)CC2)cc1C (stereo not drawn)	/	/	.	/	/	.
CC1(C(=O)NCc2ccccc2)Cc2c(-c3cccc(C(N)=O)c3)ccnc2O1 (stereo not drawn)	?	.	.	?	?	.
O=C(Nc1ccc2c(c1)OCCO2)C(=O)c1c[nH]c2ccccc12	?	.	.	7.31µM	?	.
COc1ccc(S(=O)(=O)N2CCOc3ccccc32)cc1	.	.	.	?	13µM	.
Cc1ccc(NC(=O)c2nc[nH]c2C(=O)NCCCCCNC(=O)OC(C)(C)C)cc1	/	?	?	?	.	.
COc1cc(C2=NOC(C(=O)NCc3cccs3)C2)cc(OC)c1OC (stereo not drawn)	.	.	.	5.8µM	7.3µM	.
COc1nccnc1NS(=O)(=O)c1ccc(N=Cc2c(C)[nH]n(-c3ccc(C)c(C)c3)c2=O)cc1	.	.	?	10µM	7.94µM	10µM
CCN(CC)c1ccc2nc3ccccc3[n+](CC)c2c1	8.9µM	?	?	26µM	23µM	.
CCOC(=O)c1cc(-c2ccccc2)n(-c2cccc(C(=O)N(CC)c3ccccc3)c2)c1C	/	/	?	/	/	.
O=C(N/N=C/c1cc([N+](=O)[O-])ccc1O)c1c[nH]c2ccccc12	.	14.1µM	?	?	14.6µM	.
COc1cc2c(cc1OC)C(=O)CC2	.	.	/	/	/	/
CCCCCCCCCCCCCCCCCCNc1ccn(C2OC(COP(=O)(O)OCC3OC(n4cc(F)c(=O)[nH]c4=O)CC3O)C(O)C2O)c(=O)n1 (stereo not drawn)	?	?	?	?	10µM	.
SMILES	S2 tox	ATXN2 expr inh	TGFb SMAD3 inh	HT1080NT lethal	HT1080 IDH1KD tx	HepG2 viability
S=C(Nc1ccccc1)Nc1ccc(OCc2ccc(Cl)cc2Cl)cc1	.	1µM	.	.	.	.
O=C(Nc1cc(C(F)(F)F)ccc1N1CCCC1)C1CC(=O)N(Cc2ccccc2)C1 (stereo not drawn)	.	/	.	.	.	.
Cc1ccc(Cn2c(SCc3ccc(C(=O)NCCc4ccccc4)cc3)nc3ccncc32)cc1	/	/	?	/	/	.
Cc1nn(C)c(C)c1CN(C)S(=O)(=O)c1ccc2ccccc2c1	.	.	.	.	2µM	.
COc1cccc(/C=N/Nc2ncnc3scc(-c4ccccc4)c23)c1O	.	1.1µM	?	?	?	.
COCc1c(C(=O)NC2CCOC(C)(C)C2)cnn1-c1nccc(-c2cccs2)n1 (stereo not drawn)	.	/	/	/	/	/
O=C(c1ccccc1)c1ccc2ccccc2c1	.	.	.	.	.	.
CC(=NNC(=S)N1CC2CCC(CC2)C1)c1ccccn1	?	/	?	.	.	13µM
